Data reported in PubChem BioAssay AID588519 (ICCB-Longwood Screening Facility, Harvard Medical School, 2011).
Among all 150,000 compounds or so, about 1,000 (0.67%) were called active. No stated cut-off is given here; in the data, active means % elongation below about 90%; inactive means the rest, inconclusive results apart. Shown is part of a subset that was picked to be rich in actives.

Target: Genome polyprotein (Poliovirus type 1 (strain Mahoney)) (UniProt P03300)
Test: poliovirus RdRp elongation inhibitors, primary screen, biochemical, fluorescence polarization, total intensity (AID 588519); on z-score: compound at 16.7 µg/mL
Details: poliovirus polymerase elongation, stronger effect = lower value; for % elongation: compound at 16.7 µg/mL; for z-score: measured here: FP z-score
[1] = measured here: total intensity read-out

Genome polyprotein (Poliovirus type 1 (strain Mahoney)), sequence (P03300 1749-2209 limits assumed): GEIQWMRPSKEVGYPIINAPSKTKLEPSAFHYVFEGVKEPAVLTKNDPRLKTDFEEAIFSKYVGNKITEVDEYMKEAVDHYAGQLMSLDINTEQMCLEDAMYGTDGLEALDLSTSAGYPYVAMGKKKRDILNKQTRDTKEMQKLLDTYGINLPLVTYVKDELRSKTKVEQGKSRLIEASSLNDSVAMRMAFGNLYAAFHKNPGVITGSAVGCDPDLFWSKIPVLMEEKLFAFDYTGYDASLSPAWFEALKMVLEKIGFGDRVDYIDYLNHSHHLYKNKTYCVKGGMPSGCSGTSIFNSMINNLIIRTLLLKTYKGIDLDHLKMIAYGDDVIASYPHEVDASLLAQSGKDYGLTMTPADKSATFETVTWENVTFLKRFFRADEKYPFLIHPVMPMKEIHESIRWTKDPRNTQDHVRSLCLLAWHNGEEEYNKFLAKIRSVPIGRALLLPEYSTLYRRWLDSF

SMILES | % elongation | z-score | % elongation [1] [%]
O=C(O)c1ccc2nc[nH]c2c1 | 100% (inactive) | -0.4 | 108
CCC(=O)c1cn(CC(=O)N2CCCC2)c2ccccc12 | 107% (inactive) | 0.5 | 109
COC(=O)c1c(NC(=O)C(C)Oc2ccc(Cl)c(C)c2)sc(C)c1C (centres undefined) | 109% (inactive) | 0.5 | 106
Cc1ccc(NC(=S)Nc2ccc(C)cc2)cc1 | 76% (active) | -4.1 | 82
O=C(Nc1ccc(S(=O)(=O)C(F)F)cc1)c1cccnc1N1CCCC1 | 102% (inactive) | -0.3 | 104
Nc1[nH]c(=S)sc1C(=O)Nc1nccs1 | 70% (active) | -3.3 | 75
O=C(CSc1nnc(-c2c[nH]c3ccccc23)o1)NCC1CN(Cc2ccccc2)CCO1 (centres undefined) | 105% (inactive) | 0.1 | 109
CCc1cc(=O)oc2c(C)c3c(cc12)CN(Cc1ccccc1)CO3 | 100% (inactive) | -0.7 | 104
Cc1ccc(NC2=C/C(=N/S(=O)(=O)c3ccc(F)cc3)c3ccccc3C2=O)cc1C | 102% (inactive) | 0.1 | 106
Cc1c(S(=O)(=O)O)oc2c1C(=O)C(=O)c1c-2ccc2c1CCCC2(C)C | 87% (active) | -1.4 | 88
CCC(C)NC(=O)C1c2ccccc2C(=O)N1Cc1ccccc1 (centres undefined) | 102% (inactive) | 0.2 | 102
O=C(CN1CCN(S(=O)(=O)c2ccc3[nH]c(=O)[nH]c3c2)CC1)N1CCCCCC1 | 86% (active) | -1.1 | 93
CCN1CCN(C2=Nc3c(Cl)cc(Cl)c4cccc2c34)CC1 | 45% (inactive) | -6.5 | 247
CCOC(=O)c1sc(NC(=O)/C=C/c2ccc(C(C)C)cc2)c(C(=O)OCC)c1C | 105% (inactive) | 0.3 | 109
Cc1ccc(-n2cc[nH]c(=O)c2=O)cc1 | 103% (inactive) | 0.3 | 102
COC(=O)COc1ccc(CSc2nc3ccccc3c(=O)n2C)cc1 | 100% (inactive) | -0.3 | 95
CC(C)OC(=O)C(C)n1cnc2sc(-c3ccccc3)cc2c1=O (centres undefined) | 104% (inactive) | 0 | 105
Cc1cc(SCc2ccccc2)nc2ccccc12 | 103% (inactive) | 0.4 | 102
COc1ccc(C/C(C#N)=C/N2CCN(c3ccccc3F)CC2)cc1 | 102% (inactive) | 0.1 | 107
Cc1sc2nc(COC(=O)C(NC(=O)c3ccco3)C(C)C)[nH]c(=O)c2c1C (centres undefined) | 94% (inactive) | -1.2 | 219
O=C(Nc1cccc(Cl)c1)N1CCC(n2nnc3cc(F)ccc32)CC1 | 102% (inactive) | 0.2 | 100
CCOc1ccccc1CNC(=O)Cn1ncc2c([nH]c3ccccc32)c1=O | 102% (inactive) | -0.4 | 103
Cc1c(NC(=O)Cc2ccc(S(=O)(=O)N3CCCCC3)cc2)c(=O)n(-c2ccccc2)n1C | 102% (inactive) | -0.1 | 108
CCOc1ccc(NC(=O)c2c(NC(=O)Cc3ccccc3)sc3c2CCCCC3)cc1 | 75% (active) | -5 | 78
CNC(=O)C1Cc2cc(S(=O)(=O)N3CCCC3)ccc2N1C(C)=O (centres undefined) | 99% (inactive) | -1.3 | 103

SMILES | % elongation | z-score | % elongation [1] [%]
CC[n+]1c(C)n(-c2ccccc2)c2ccc(N)cc21 | 102% (inactive) | 0.2 | 106
O=C(c1cccc(Cl)c1)N1CCN(CCc2ccncc2)CC1 | 21% (active) | -6.3 | 37
CCCc1nc2c3ccccc3ncn2n1 | 105% (inactive) | 0.4 | 113
C=C(C)CNC(=S)N=Nc1c(O)n(C)c2ccccc12 | 98% (inactive) | -0.4 | 101
N#Cc1c(N)n(Cc2ccc(Cl)cc2)c2nc3ccccc3nc12 | 75% (active) | -4.3 | 85
CCCCCCn1nnc2sc(-c3ccccc3)cc2c1=O | 121% (inactive) | 2.3 | 118
N#CC1=C2Sc3ccccc3N2CC1=O | 97% (inactive) | -1 | 165
O=C(Nc1ccccc1)C(=S)Nc1ccccc1 | 87% (active) | -1.9 | 88
Cc1cc(C)c2nc3nc(C)cc(C)c3c(N)c2c1 | 90% (active) | -2.4 | 76
COC1CC(O[C@@H]2[C@H](C)[C@H](OC3OC(C)CC(N(C)C)C3OC(C)=O)[C@H](C)CC3(CO3)C(=O)[C@@H](C)C(OC(C)=O)[C@H](C)[C@H](C)OC(=O)[C@@H]2C)OC(C)C1OC(C)=O (some centres undefined) | 100% (inactive) | 0.2 | 103
CCOC(=O)C1=C(C)NC(=O)NC1c1c(Cl)nc2c(C)cccn2c1=O (centres undefined) | 104% (inactive) | 0 | 109
O=C(CSc1nnc(-c2ccncc2)n1-c1ccccc1)Nc1ccccc1 | 100% (inactive) | -0.8 | 96
O=C(CCc1nc(CN2CCN(S(=O)(=O)c3ccc(F)cc3)CC2)no1)N1CCCCC1 | 109% (inactive) | 0.3 | 112
CCN(CC)c1nc(C#N)nc(OC)n1 | 87% (active) | -1.5 | 90
Cc1ccc2nc(CSc3nnc(-c4ccccc4)o3)cc(=O)n2c1 | 99% (inactive) | -0.7 | 92
CSC(=S)Nc1ccc(C)cc1 | 100% (inactive) | 0.1 | 104
CS(=O)(=O)Nc1ccc2c(c1)COC2=O | 102% (inactive) | 0 | 102
O=C1Cc2ccccc2C(=O)N1Cc1ccccn1 | 85% (active) | -1.9 | 83
CN1CCc2c(c(S)[nH]c(=S)c2C#N)C1 | -17% (active) | -18.2 | 48
O=C(Oc1ccc(Br)cc1)c1ccco1 | 101% (inactive) | -0.3 | 105
Cc1ccc(N2C(=O)NC(=O)/C(=C\c3ccco3)C2=O)c(C)c1 | 99% (inactive) | -0.2 | 97
O=C(O)CCCN1C(=O)/C(=C2\SC(=S)N(CCCC(=O)O)C2=O)SC1=S | 88% (active) | -4.7 | 86
CCOc1ccc(S(=O)(=O)NCCSc2ccccc2)cc1 | 100% (inactive) | -0.1 | 103
CCOC(=O)c1c(NC2=CC(=O)CCC2)sc2c1CCCCC2 | 107% (inactive) | 0.6 | 112
CCOC(=O)c1c(NC(=O)Cc2coc3ccc(CC)cc23)sc2c1CCC2 | -3% (active) | -8.5 | 25

SMILES | % elongation | z-score | % elongation [1] [%]
Clc1ccc(/C=N\N2CCN(c3ccccc3)CC2)cc1 | 108% (inactive) | 1.3 | 100
CCOC(=O)c1c(N)sc2c1CCCS2 | 64% (active) | -3.9 | 74
CCn1c2ccccc2c2cc(CN3CCN(Cc4cccc(Cl)c4)CC3)ccc21 | 103% (inactive) | 0.1 | 108
Cc1nc2ccccc2nc1OCC(=O)N(C1CCCCC1)C1CCCCC1 | 99% (inactive) | -0.3 | 97
O=C(C1CCN(S(=O)(=O)c2ccc3[nH]c4c(c3c2)CCCCC4)CC1)N1CCCC1 | 100% (inactive) | -1 | 97
CC1CC(C)CN(C(=O)C(C)Sc2nnnn2-c2ccc(Cl)cc2)C1 (centres undefined) | 98% (inactive) | -0.5 | 99
O=C(Sc1ccc(Oc2ccc(SC(=O)c3ccco3)cc2)cc1)c1ccco1 | 44% (active) | -11.5 | 51
COc1ccc(-c2csc(=Nc3ccccc3)n2C)cc1 | 105% (inactive) | 0.5 | 102
C/C(=N\c1ccccn1)C1=C(O)c2ccccc2C1=O | 98% (inactive) | -1 | 97
N#CCCn1c(SCC(=O)NCCSc2ccc(Cl)cc2)nc2ccccc21 | 101% (inactive) | -0.2 | 104
Cc1ccc(Cn2c(CNC(=O)c3ccccc3)nc3ccccc32)cc1 | 100% (inactive) | -0.3 | 104
CCSc1nnc(NC(=O)c2ccc(C)c(S(=O)(=O)N(CC)CC)c2)s1 | 100% (inactive) | -0.5 | 98
CC(C)(C)NC(=O)C1N(C2CC2)C(=O)C2C(C(=O)NCc3ccccc3)C3C=CC21O3 (centres undefined) | 103% (inactive) | 0.3 | 104
Cc1cccc(OCCOc2ccc(Br)cc2/C=C2\SC(=S)NC2=O)c1 | 101% (inactive) | -0.2 | 104
O=C1CCCCCN1Cc1nnc(SCN2C(=O)c3ccccc3C2=O)n1-c1ccccn1 | 106% (inactive) | 0.4 | 100
CC(C)(C)CNC(=S)NN | 98% (inactive) | -0.9 | 101
COc1ccc(C(C#N)OC(C)=O)c(OCc2ccccc2)c1OC (centres undefined) | 105% (inactive) | 0.2 | 102
O=C1c2ccccc2C(=O)N1CCN1c2cccc3cccc(c23)S1(=O)=O | 100% (inactive) | 0.1 | 101
CC(=O)OC[C@H]1O[C@@H](NC(=S)NN)[C@H](OC(C)=O)[C@@H](OC(C)=O)[C@@H]1OC(C)=O | 103% (inactive) | 0.3 | 96
CCN1CCN(C(=O)C2CCCCC2C(=O)O)CC1 (centres undefined) | 102% (inactive) | 0 | 103
CC(C)(C)c1ccc(C(=O)NCCn2c(N)c(C#N)c3nc4ccccc4nc32)cc1 | 107% (inactive) | 0.5 | 112
CC(=O)Nc1ccccc1NC(=O)CN(C)S(=O)(=O)c1ccccc1 | 100% (inactive) | 0 | 103
NC[C@@H]1O[C@H](O[C@@H]2[C@@H](CO)OC(O[C@@H]3[C@@H](O)[C@H](N)C[C@H](N)[C@H]3OC3O[C@H](CN)[C@@H](O)[C@H](O)[C@H]3N)[C@@H]2O)[C@H](N)[C@@H](O)[C@@H]1O (some centres undefined) | 87% (active) | -1.4 | 78
